# Where “and” joins values, the source holds several entries; their conditions need not be identical. Equal values may be shown once. Results filed as inconclusive are left out. Where a call stands in place of a potency, no number is given. Some structures have more than one record in an assay (separate samples or runs), and their calls can disagree. Calls of active or inactive are those of the source. Unless noted, calls come from the whole dose curve; as a rule, active = well fitted curve in the direction sought with a large enough effect in the repeat runs; inconclusive = weak or mixed curves; inactive = no such curve, though single readings can be large; an effect the other way counts as inactive or inconclusive.
# Legend:
# [1] = qHTS assay to identify small molecule antagonists of the thyroid receptor (TR) signaling pathway - cell viability counter screen (AID 743064); note: nearly all actives have a fitted effect of over 50% in size; note: potency is the fitted concentration of half-maximal effect
# How it was run: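 GH3.TRE-Luc rat pituitary cells carrying a TRE-luciferase reporter were treated with compound plus 1 nM T3 (final) for 23.5 h at 37 °C. Viability was then read in the same wells by CellTiter-Fluor fluorescence after a further 30 min.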
# [2] = qHTS assay to identify small molecule antagonists of the thyroid receptor (TR) signaling pathway (AID 743065); note: series mostly up to about 70 µM; nearly all actives have a fitted effect of over 55% in size
# How it was run: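 GH3.TRE-Luc rat pituitary cells carrying two TR response elements driving luciferase were plated for 4 h, given compound plus 1 nM T3 (final), and incubated 23.5 h at 37 C. ONE-Glo luminescence measured reporter inhibition; CellTiter-Fluor fluorescence tracked cytotoxicity.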
# [3] = test system: thyroid hormone receptor (rat, GH3 cells); test: qHTS assay to identify small molecule agonists of the thyroid receptor (TR) signaling pathway (AID 743066; calls by dose curve; note: potency is the fitted concentration of half-maximal effect)
# [4] = biological target: Estrogen receptor (Homo sapiens) (UniProt P03372); test: qHTS assay to identify small molecule antagonists of the estrogen receptor alpha (ER-alpha) signaling pathway (AID 743069; active = well fitted curve in the direction sought with a large enough effect in the signal ratio in the repeat runs, not every such curve was filed as active; the % refers to the signal ratio)
# How it was run: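 A 17beta-estradiol challenge was applied right after compound transfer to ER-alpha-UAS-bla HEK293 cells previously kept in charcoal-stripped serum. Plates stood 18 hr at 37C and 5% CO2; fluorescence was read following 2 hr FRET substrate loading at room temperature.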
# [5] = qHTS assay to identify small molecule antagonists of the estrogen receptor alpha (ER-alpha) signaling pathway - cell viability counter screen (AID 743074; calls by dose curve;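 note: HEK293 cells carrying ER-alpha-UAS-bla reporter stimulated with 17beta-estradiol; nearly all actives have a fitted effect of over 45% in size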)
# [6] = biological target: Estrogen receptor (Homo sapiens) (UniProt P03372); test: qHTS assay to identify small molecule agonists of the estrogen receptor alpha (ER-alpha) signaling pathway (AID 743075; calls by dose curve;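 note: HEK293 GripTite cells with ER-alpha and UAS-driven beta-lactamase reporter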)
# [7] = biological target: Estrogen receptor (Homo sapiens) (UniProt P03372); test: qHTS assay to identify small molecule agonists of the estrogen receptor alpha (ER-alpha) signaling pathway using the BG1 cell line (AID 743079); note: nearly all actives have a fitted effect of over 20% in size; note: potency is the fitted concentration of half-maximal effect
# [8] = qHTS assay to identify small molecule antagonists of the estrogen receptor alpha (ER-alpha) signaling pathway using the BG1 cell line (AID 743080; calls by dose curve;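 note: BG1 cells stimulated with 17beta-estradiol alongside compound; series mostly up to about 70 µM; nearly all actives have a fitted effect of over 25% in size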)
# How it was run: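 Luminescence from a 4×ERE-luciferase reporter in BG1-Luc-4E2 cells served as read-out. Cells, pre-cultured 5 days in stripped-serum phenol-red-free medium, were exposed to compound with 17beta-estradiol co-stimulation for 21.5 h at 37 C.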
# [9] = qHTS assay to identify small molecule antagonists of the estrogen receptor alpha (ER-alpha) signaling pathway using the BG1 cell line - cell viability counter screen (AID 743081);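 note: compound given together with 17beta-estradiol as the ER stimulus; series mostly up to about 70 µM; nearly all actives have a fitted effect of over 45% in size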
# Aromatase (Homo sapiens) = Aromatase (Homo sapiens) (UniProt P11511); test: qHTS assay to identify aromatase inhibitors (AID 743083); note: series mostly up to about 70 µM; nearly all actives have a fitted effect of over 55% in size
# [10] = qHTS assay to identify aromatase inhibitors - cell viability counter screen (AID 743084);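 note: cells stimulated with testosterone during compound exposure; nearly all actives have a fitted effect of over 55% in size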
# [11] = biological target: Aryl hydrocarbon receptor (Homo sapiens) (UniProt P35869); test: qHTS assay to identify small molecule that activate the aryl hydrocarbon receptor (AhR) signaling pathway (AID 743085);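 note: HG2L7.5c1 human HepG2 liver cells with stably integrated DRE-driven firefly reporter; series mostly up to about 70 µM; nearly all actives have a fitted effect of over 15% in size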
# How it was run: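 HepG2 cells (HG2L7.5c1) stably carrying a firefly luciferase reporter driven by 20 dioxin responsive elements were exposed to compound for 24 h at 37C after a 5 h settling period; luminescence rise (ONE-Glo) indicated activation.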
# [12] = qHTS assay to identify small molecule that activate the aryl hydrocarbon receptor (AhR) signaling pathway - cell viability counter screen (AID 743086);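 note: HepG2 liver cells carrying the AhR DRE luciferase reporter; series mostly up to about 70 µM; nearly all actives have a fitted effect of over 45% in size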
# How it was run: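 HepG2-AhR-luc (HG2L7.5c1) cells, 4000/well, were preincubated 5 h at 37C, exposed to compound in qHTS format for 24 hr at 37C, then given CellTiter-Fluor for 30 min; viability was read as fluorescence in the reporter wells.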
# [13] = biological target: Peroxisome proliferator-activated receptor gamma (Homo sapiens) (UniProt P37231); test: qHTS assay to identify small molecule agonists of the peroxisome proliferator-activated receptor gamma (PPARg) signaling pathway (AID 743094; active = well fitted activation curve with a large enough effect in the signal ratio in the repeat runs, not every such curve was filed as active; the % refers to the signal ratio)
# How it was run: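 HEK293H PPARg-bla cells, 5 h settle at 37C/5% CO2; compound (DMSO) 17 h, 37C; B/G FRET substrate 1 h RT; fluorescence intensity read-out. qHTS format.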
# [14] = qHTS assay to identify small molecule antagonists of the peroxisome proliferator-activated receptor gamma (PPARg) signaling pathway - cell viability counter screen (AID 743194); note: nearly all actives have a fitted effect of over 55% in size
# How it was run: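 PPARg-UAS-bla HEK293H cells were plated, rested 5 h at 37 C, then treated with compounds plus rosiglitazone (50 nM final) for 17 h at 37 C; viability was then read by CellTiter-Glo luminescence after 30 min at room temperature.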
# [15] = qHTS assay for small molecule agonists of the antioxidant response element (ARE) signaling pathway (AID 743202; active = well fitted activation curve with a large enough effect in the signal ratio in the repeat runs, not every such curve was filed as active; the % refers to the signal ratio)
# How it was run: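 Following a 16 h, 37 C exposure of reporter HepG2 cells (ARE-driven beta-lactamase, 2,000 cells/well) to compounds, FRET substrate was applied for 2 h at room temperature and fluorescence intensity recorded.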
# [16] = qHTS assay for small molecule agonists of the antioxidant response element (ARE) signaling pathway - cell viability counter screen (AID 743203; calls by dose curve; note: nearly all actives have a fitted effect of over 55% in size)
# How it was run: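 Luminescence read-out (CellTiter-Glo, 30 min at room temperature) measured cell viability in the same wells as the ARE beta-lactamase reporter. HepG2 ARE-bla cells were treated with compounds for 16 hrs at 37C/5% CO2.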
# [17] = qHTS assay for small molecule activators of the heat shock response signaling pathway - cell viability counter screen (AID 743209); note: nearly all actives have a fitted effect of over 50% in size
# How it was run: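 HSE-bla HeLa; 1500 cells/well; overnight 37 C, 5% CO2; compound 5 h 37 C; LiveBLAzer B/G substrate 2.5 h RT; CellTiter-Glo 30 min RT; luminescence.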
# [18] = qHTS assay for small molecule activators of the heat shock response signaling pathway (AID 743210; active = well fitted activation curve with a large enough effect in the signal ratio in the repeat runs, with a control signal flat, not every such curve was filed as active; the % refers to the signal ratio; note: series mostly up to about 63 µM)
# How it was run: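 Heat shock element–beta-lactamase HeLa reporter cells; qHTS with compounds for 5 h at 37 C; detection by FRET substrate fluorescence after 2.5 h at RT.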
# [19] = biological target: Peroxisome proliferator-activated receptor gamma (Homo sapiens) (UniProt P37231); test: qHTS assay to identify small molecule antagonists of the peroxisome proliferator-activated receptor gamma (PPARg) signaling pathway (AID 743191; calls by dose curve; note: series mostly up to about 63 µM; nearly all actives have a fitted effect of over 30% in size)
# How it was run: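 GeneBLAzer PPARg UAS-bla HEK293H cells carrying a UAS-driven beta-lactamase reporter were plated at 3000 cells/well, preincubated 5 h at 37C, then given compound for 17 h at 37C; LiveBLAzer B/G FRET substrate was read after 1 h at room temperature.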
# Peroxisome proliferator-activated receptor gamma (Homo sapiens), sequence (P37231 whole entry, looked up): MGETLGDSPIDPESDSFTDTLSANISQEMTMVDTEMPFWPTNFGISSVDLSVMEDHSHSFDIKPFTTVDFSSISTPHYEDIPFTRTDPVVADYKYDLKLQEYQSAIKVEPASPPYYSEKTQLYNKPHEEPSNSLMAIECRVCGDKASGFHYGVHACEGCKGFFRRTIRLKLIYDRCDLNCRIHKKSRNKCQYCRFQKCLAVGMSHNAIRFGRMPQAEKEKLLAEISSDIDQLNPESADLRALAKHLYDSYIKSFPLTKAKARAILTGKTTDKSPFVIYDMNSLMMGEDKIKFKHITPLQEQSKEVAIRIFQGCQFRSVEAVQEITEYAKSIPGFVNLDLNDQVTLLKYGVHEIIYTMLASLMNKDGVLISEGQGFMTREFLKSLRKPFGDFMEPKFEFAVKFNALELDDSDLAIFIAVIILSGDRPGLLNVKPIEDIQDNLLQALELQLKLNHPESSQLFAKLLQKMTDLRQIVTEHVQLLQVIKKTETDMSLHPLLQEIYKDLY
# Aryl hydrocarbon receptor (Homo sapiens), sequence (P35869 whole entry, looked up): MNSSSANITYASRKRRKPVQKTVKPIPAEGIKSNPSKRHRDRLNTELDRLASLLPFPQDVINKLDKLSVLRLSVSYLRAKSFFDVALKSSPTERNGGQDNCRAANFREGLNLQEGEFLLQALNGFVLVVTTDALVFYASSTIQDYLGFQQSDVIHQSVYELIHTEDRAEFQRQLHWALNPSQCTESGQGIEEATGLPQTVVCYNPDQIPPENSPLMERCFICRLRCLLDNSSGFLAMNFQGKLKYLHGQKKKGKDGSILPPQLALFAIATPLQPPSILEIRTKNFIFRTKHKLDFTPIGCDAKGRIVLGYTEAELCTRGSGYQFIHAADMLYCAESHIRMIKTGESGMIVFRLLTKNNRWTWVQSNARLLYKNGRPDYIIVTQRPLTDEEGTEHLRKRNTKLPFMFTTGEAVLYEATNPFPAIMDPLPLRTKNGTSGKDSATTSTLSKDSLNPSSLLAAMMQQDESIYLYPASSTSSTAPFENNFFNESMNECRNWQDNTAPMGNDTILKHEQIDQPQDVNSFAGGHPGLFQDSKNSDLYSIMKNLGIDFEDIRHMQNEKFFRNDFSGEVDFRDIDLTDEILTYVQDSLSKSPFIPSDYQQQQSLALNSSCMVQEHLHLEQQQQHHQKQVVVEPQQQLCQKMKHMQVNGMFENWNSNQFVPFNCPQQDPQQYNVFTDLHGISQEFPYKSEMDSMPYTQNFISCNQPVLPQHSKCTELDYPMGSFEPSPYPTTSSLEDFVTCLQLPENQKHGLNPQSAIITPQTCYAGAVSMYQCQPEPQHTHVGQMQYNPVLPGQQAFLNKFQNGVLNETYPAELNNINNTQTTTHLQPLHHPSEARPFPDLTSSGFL
# Aromatase (Homo sapiens), sequence (P11511 whole entry, looked up): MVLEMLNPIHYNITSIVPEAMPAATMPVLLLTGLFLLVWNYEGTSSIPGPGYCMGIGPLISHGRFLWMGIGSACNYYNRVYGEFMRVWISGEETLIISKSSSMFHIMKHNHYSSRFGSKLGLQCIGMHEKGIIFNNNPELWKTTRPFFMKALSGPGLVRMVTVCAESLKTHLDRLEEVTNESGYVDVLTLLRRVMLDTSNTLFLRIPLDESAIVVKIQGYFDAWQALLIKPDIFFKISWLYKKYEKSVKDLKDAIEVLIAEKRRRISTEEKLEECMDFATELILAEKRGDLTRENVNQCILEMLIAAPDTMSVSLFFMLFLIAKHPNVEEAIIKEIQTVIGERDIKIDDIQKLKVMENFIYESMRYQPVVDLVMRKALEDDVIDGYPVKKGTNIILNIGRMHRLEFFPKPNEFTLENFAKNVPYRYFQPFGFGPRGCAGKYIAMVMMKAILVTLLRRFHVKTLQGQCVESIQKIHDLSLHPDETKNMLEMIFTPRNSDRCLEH
# Estrogen receptor (Homo sapiens), sequence (P03372 whole entry, looked up): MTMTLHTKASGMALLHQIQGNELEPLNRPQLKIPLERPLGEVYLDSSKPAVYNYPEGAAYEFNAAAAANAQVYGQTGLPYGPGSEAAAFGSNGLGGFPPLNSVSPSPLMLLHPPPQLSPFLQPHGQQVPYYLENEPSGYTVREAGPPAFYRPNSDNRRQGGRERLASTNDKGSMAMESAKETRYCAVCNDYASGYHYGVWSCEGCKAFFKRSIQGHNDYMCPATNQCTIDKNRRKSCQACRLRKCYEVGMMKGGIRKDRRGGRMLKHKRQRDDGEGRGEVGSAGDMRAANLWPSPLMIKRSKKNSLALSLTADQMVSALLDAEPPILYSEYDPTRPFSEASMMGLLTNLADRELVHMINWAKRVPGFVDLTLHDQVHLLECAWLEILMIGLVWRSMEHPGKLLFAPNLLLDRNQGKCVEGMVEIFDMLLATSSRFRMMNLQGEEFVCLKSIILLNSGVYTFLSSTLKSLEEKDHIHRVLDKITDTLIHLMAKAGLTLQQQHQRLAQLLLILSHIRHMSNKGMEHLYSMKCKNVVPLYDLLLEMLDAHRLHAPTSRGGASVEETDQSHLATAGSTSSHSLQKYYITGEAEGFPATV
SMILES,Potency [1],Potency [2],Potency [3],Potency [4],Potency [5],Potency [6],Potency [7],Potency [8],Potency [9],Potency (Aromatase (Homo sapiens)),Potency [10],Potency [11],Potency [12],outcome [13],Potency [14],Potency [15],Potency [16],Potency [17],outcome [18],Potency [19]
FC(F)(F)C(Cl)Br (configuration not stated),inactive,inactive,inactive,inactive,inactive,inactive,inactive,inactive,inactive,inactive,inactive,inactive,inactive,inactive,inactive,inactive,inactive,inactive,inactive,
CC(=O)Oc1c(C)c(C)c2c(c1C)CC[C@@](C)(CCC[C@H](C)CCC[C@H](C)CCCC(C)C)O2,inactive,inactive,inactive,inactive,inactive,inactive,inactive,inactive,inactive,inactive,inactive,inactive,inactive,inactive,inactive,inactive,inactive,inactive,inactive,inactive
Cc1ccc(S(=O)(=O)O)cc1C,inactive,inactive,inactive,inactive,inactive,inactive,inactive,inactive,inactive,inactive,inactive,inactive,inactive,inactive,inactive,inactive,inactive,inactive,inactive,inactive
CCCCCCCCCCCCCO,inactive,inactive,inactive,inactive,inactive,inactive,inactive,inactive,inactive,inactive,inactive,inactive,inactive,inactive,inactive,inactive,inactive,inactive,inactive,inactive
Cc1ccc(C(C)(C)C)cc1,inactive,inactive,inactive,inactive,inactive,inactive,inactive,inactive,inactive,inactive,inactive,inactive,inactive,inactive,inactive,inactive,inactive,inactive,inactive,
Cc1ccc([N+](=O)[O-])c(C)c1,inactive,inactive,inactive,,inactive,inactive,inactive and 68.6 µM (active),inactive,inactive,inactive,inactive,inactive,inactive,inactive,inactive,inactive,inactive,inactive,inactive,
NCCS(=O)(=O)O,inactive and 28.4 µM (active),inactive,inactive,inactive,inactive,inactive,inactive,inactive,inactive,inactive,inactive,inactive,,inactive,inactive,inactive,inactive,inactive,inactive,inactive
OC[C@H]1O[C@@H]2O[C@H]3[C@H](O)[C@@H](O)[C@@H](O[C@H]4[C@H](O)[C@@H](O)[C@@H](O[C@H]5[C@H](O)[C@@H](O)[C@@H](O[C@H]6[C@H](O)[C@@H](O)[C@@H](O[C@H]7[C@H](O)[C@@H](O)[C@@H](O[C@H]1[C@H](O)[C@H]2O)O[C@@H]7CO)O[C@@H]6CO)O[C@@H]5CO)O[C@@H]4CO)O[C@@H]3CO,inactive,inactive,inactive,,inactive,inactive,23.7 µM (active) and inactive,inactive,inactive,inactive,inactive,inactive,inactive,inactive,inactive,inactive,inactive,inactive,inactive,inactive
CNC[C@H](O)c1ccc(O)c(O)c1,inactive,inactive,inactive,,inactive,inactive,inactive,inactive,inactive,inactive,inactive,inactive,inactive,inactive,inactive,inactive,inactive,inactive,inactive,
C=CCNCC=C,inactive,inactive,inactive,,inactive,inactive,inactive,inactive,inactive,inactive,inactive,inactive,inactive,inactive,inactive,inactive,inactive,inactive,inactive,
CC1(C)O[C@@H]2C[C@H]3[C@@H]4C[C@H](F)C5=CC(=O)C=C[C@]5(C)[C@@]4(F)[C@@H](O)C[C@]3(C)[C@]2(C(=O)CO)O1,inactive,inactive,inactive,,inactive,inactive,inactive,inactive,inactive,inactive,inactive,inactive,inactive,inactive,inactive,inactive,inactive,inactive,inactive,inactive
CCCCCCC(C)O (configuration not stated),inactive,inactive,55.6 µM (active) and inactive,,inactive,inactive,inactive,inactive,inactive,inactive,inactive,inactive,inactive,inactive,inactive,inactive,inactive,inactive,inactive,
CC1(C)C(C=C(Cl)Cl)C1C(=O)OCc1cccc(Oc2ccccc2)c1 (configuration not stated),inactive,inactive,inactive,,inactive,inactive,inactive,inactive,inactive,inactive,inactive,inactive,inactive,,inactive,inactive,inactive,inactive,inactive,
CN(C)C,inactive,inactive,inactive,,inactive,inactive,inactive,inactive,inactive,inactive,inactive,inactive,inactive,inactive,inactive,inactive,inactive,inactive,inactive,
COc1cc([C@H]2Oc3cc([C@H]4Oc5cc(O)cc(O)c5C(=O)[C@@H]4O)ccc3O[C@@H]2CO)ccc1O,inactive,inactive,inactive,,inactive,inactive,inactive,inactive,inactive,inactive,inactive,inactive,inactive,inactive,inactive,,inactive,inactive,inactive,
COC(=O)CC(=O)OC,inactive,inactive,inactive,inactive,inactive,inactive,inactive,inactive,inactive,inactive,inactive,inactive,inactive,inactive,inactive,inactive,inactive,inactive,inactive,
C/C=C/C(=O)N(CC)c1ccccc1C,inactive,inactive,inactive,,inactive,inactive,inactive,inactive,inactive,inactive,inactive,inactive,inactive,inactive,inactive,inactive,inactive,inactive,inactive,
O=C(O)c1cc(=O)[nH]c(=O)[nH]1,inactive,inactive,inactive,inactive,inactive,inactive,inactive,inactive,inactive,inactive,inactive,inactive,inactive,inactive,inactive,inactive,inactive,inactive,inactive,inactive
CCCCCCCCCCCCO,inactive,inactive,inactive,inactive,inactive,inactive,inactive,inactive,inactive,inactive,inactive,inactive,inactive,inactive,inactive,inactive,inactive,inactive,inactive,inactive
CC(=O)Nc1ccc2c(c1)Cc1cc(NC(C)=O)ccc1-2,inactive,inactive,inactive,inactive,inactive,inactive,9.66 µM (active) and 864 nM (active),,inactive,inactive,inactive,inactive,,inactive,inactive,inactive,inactive,inactive,inactive,
CC(=O)OC(C)C,inactive,inactive,inactive,inactive,inactive,inactive,,inactive,inactive,inactive,inactive,inactive,inactive,inactive,inactive,inactive,inactive,inactive,inactive,inactive
O=S1(=O)CCCO1,inactive,inactive,inactive,,inactive,inactive,inactive,inactive,inactive,inactive,inactive,inactive,inactive,inactive,inactive,inactive,inactive,inactive,inactive,inactive
O=C(O)COCCN1CCN(C(c2ccccc2)c2ccc(Cl)cc2)CC1 (configuration not stated),inactive,inactive,inactive,inactive,inactive,inactive,inactive,inactive,inactive,,inactive,,inactive,inactive,inactive,,inactive,inactive,,inactive
CC(C)(C)c1cccc(C(C)(C)C)c1O,inactive,inactive,inactive,inactive,inactive,inactive,inactive,inactive,inactive,inactive,inactive,inactive,,inactive,inactive,inactive,inactive,inactive,inactive,inactive
CN(C)/N=N/c1nc[nH]c1C(N)=O,inactive,inactive,inactive,inactive,inactive,inactive,inactive,inactive,inactive,inactive,inactive,inactive,,inactive,inactive,inactive,inactive,inactive,inactive,
c1ccc2c(c1)[nH]c1ccccc12,inactive,inactive,inactive,inactive,inactive,inactive,inactive,inactive,inactive,inactive,inactive,inactive,inactive,inactive,inactive,inactive,inactive,inactive,inactive,
CC(C)[N+](C)(CCOC(=O)C1c2ccccc2Oc2ccccc21)C(C)C,inactive,inactive,inactive,inactive,inactive,inactive,inactive,inactive,inactive,inactive,inactive,inactive,,inactive,inactive,inactive,inactive,inactive,inactive,inactive

# From PubChem BioAssay (Tox21)
